Screening results (PubChem BioAssay)
Sampled rows, rich in hits. Any-hit rate of the full collection: about 11%.
HCV inh: inhibitors of hepatitis C virus infection. Huh7.5.1 HCVcc-Cre infection, luciferase reporter, 44 h. Potency, µM (top dose mostly 41.8 µM), for the others: at the highest dose activity change, negative = inhibition, actives largely listed as inhibitors. hit rate 3.4% among 340,000
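Whole-lifecycle infectious HCVcc-Cre system; cells 1,000/well, compound then virus (~0.5 moi) added 4 h after plating, 44 h culture. Luciferase read 15 sec following 15 min substrate incubation, room temp.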
AmpC inh detg: blocks E. coli AmpC beta-lactamase in detergent assay; AmpC hydrolysis of nitrocefin, absorbance 480 nm, 0.01% Triton; Potency, µM (series often up to 114 µM), for the others: at the top dose activity change, negative = inhibition, hits mostly inhibitors; hit rate 0.041% among 370,000; AID 485294;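 further: 0% = no-compound wells and -100% = no-enzyme wells; nearly all actives have a fitted effect of over 25% in size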
Target sequence (P00811 whole entry, looked up): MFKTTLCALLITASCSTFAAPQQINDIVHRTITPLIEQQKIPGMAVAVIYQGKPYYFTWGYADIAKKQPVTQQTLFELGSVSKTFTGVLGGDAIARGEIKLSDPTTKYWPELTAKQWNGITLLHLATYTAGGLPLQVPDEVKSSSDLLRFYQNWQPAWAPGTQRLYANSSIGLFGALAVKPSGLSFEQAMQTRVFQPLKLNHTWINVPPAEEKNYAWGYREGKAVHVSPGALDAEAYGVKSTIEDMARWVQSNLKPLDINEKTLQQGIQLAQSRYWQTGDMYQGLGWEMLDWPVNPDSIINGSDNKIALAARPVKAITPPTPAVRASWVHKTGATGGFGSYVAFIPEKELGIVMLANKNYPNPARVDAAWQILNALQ
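20 mM phosphate pH 7.0 + 0.01% (detergent screen) or 0.0001% Triton X-100; 5.3 nM AmpC reagent; cpd preinc 15 min RT; nitrocefin (800 uM stock) to start; A480 q20 s × 4 min; Activity was normalised to no-enzyme and no-compound control wells.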
AmpC no deterg: inhibitors of E. coli AmpC beta-lactamase without detergent. AmpC nitrocefin hydrolysis, absorbance 480 nm, 0.0001% Triton. Potency, µM (highest dose often 57.1 µM), for inactives: at the top dose activity change, negative = inhibition, hits mostly inhibitors. hit rate 0.52% among 330,000. AID 485341;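 further: plate controls were no compound for no effect and no enzyme for full effect; nearly all actives have a fitted effect of over 20% in size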
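AmpC (5.3 nM in the dispensed reagent) in 20 mM phosphate pH 7.0 with 0.01% (detergent screen) or 0.0001% Triton X-100 was preincubated with compounds for 15 min at room temperature. Nitrocefin was then added from an 800 uM solution, and hydrolysis was followed at 480 nm.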
Pf growth 48h: inhibits P. falciparum growth in the first generation, 48 h | P. falciparum luciferase growth in erythrocytes, 48 h | Potency, µM (titrated, usually from 28.7 µM), for inactives: at the top dose activity change, negative = inhibition, usual class: inhibitors | hit rate 5.9% among 310,000 | AID 504832
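Parasite viability was followed by luminescence of a genomically integrated firefly luciferase. Cultures held 0.1% parasitemia at 2% hematocrit (final), incubated under 5% CO2 at 37 C.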
Pf growth 96h: P. falciparum growth inhibition at 96 hours; P. falciparum luciferase reporter growth, 96 h; Potency, µM (highest dose often 28.7 µM), inactives show at the top dose activity change, negative = inhibition, most hits filed as inhibitors; hit rate 6.9% among 320,000
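P. falciparum expressing integrated firefly luciferase, in erythrocytes at 2% hematocrit, 0.05% parasitemia, incubated with compounds 96 h at 37 C, 5% CO2. Growth inhibition read as loss of luminescence; two-generation exposure targets delayed-death apicoplast inhibitors.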
AMA1 RON2 block: disrupts binding of P. falciparum AMA1 to RON2 | AlphaScreen AMA1-biotinylated RON2 peptide binding | Potency, µM (series often up to 58.2 µM), for inactives: at the highest dose activity change, negative = inhibition, actives largely listed as inhibitors | hit rate 0.2% among 360,000 | AID 720542;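 further: 0% = vehicle wells and -100% = peptide control; nearly all actives have a fitted effect of over 45% in size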
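AMA1 (3D7) with his tag at 25 nM final met compounds first, then biotinylated RON2 peptide at 25 nM; detection used donor plus acceptor beads, 10 µg/mL apiece, read by AlphaScreen after 30 min at room temperature.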
An asterisk follows results filed as active; u = inconclusive; x = no result shown; ! = a repeat was not active; [ ] = dose if it differs, or a comment. The call rests on the fitted dose curve; in most records, active means well fitted curve in the direction sought with a large enough effect; inconclusive means small, poorly fitted or top-dose-only effect, or another doubt; inactive means no such curve, though single readings can be large; an effect the other way counts as inactive or inconclusive. Unless noted, on the % scale 0 is the no-effect control and ±100 the full control effect; potency means the concentration at half of the fitted maximal effect.

SMILES	HCV inh	AmpC inh detg	AmpC no deterg	Pf growth 48h	Pf growth 96h	AMA1 RON2 block
Cn1cccc1-c1cc(C(=O)N/N=C/c2cc(Br)ccc2O)[nH]n1	5µM*	4%	-40%	u	10%	93%
Cc1ccc(C(=O)c2cn(CC(=O)Nc3ccc(C)cc3Cl)c3nc(C)ccc3c2=O)cc1	x	-5%	x	x	x	x
CCOC(=O)CC1=NN(c2ccccc2)C(=O)C1	3%	3%	-8%	-10%	36%[5.75 µM]	9%
Cc1cccc(C(=O)N2CCc3cc(CNS(=O)(=O)c4ccc(F)c(Cl)c4)ccc32)c1	x	6%	x	x	x	x
O=C(NCCc1csc(-c2cccnc2)n1)c1ccccc1	4%	u	1.4µM*	u	u	-3%
CCCCn1c(N)c(N(CC(C)C)C(=O)CN2C(=O)NC3(CC(C)CC(C)(C)C3)C2=O)c(=O)[nH]c1=O (configuration not stated)	u	-10%	35µM*	u	u	-10%
COc1ccc(NC(=O)C(Sc2nnc(-c3ccncc3)n2-c2ccccc2C)c2ccccc2)cc1Cl (configuration not stated)	u	-5%	48%	8.3µM*	u	-6%
Cc1cccc(NC(=O)c2cc(S(=O)(=O)c3ccccc3)ccc2Cl)c1	7.9µM*	-13%	-38%	x	-83%	4%
CCC(C)NC(=O)CSc1nc2cc3c(cc2c(=O)n1Cc1ccc(C(=O)NCCc2ccc(OC)c(OC)c2)cc1)OCO3 (configuration not stated)	x	10%	x	x	x	x
Cc1cccc(N2CCN(C(=O)c3cnn(-c4ccccc4Cl)c3C3CCN(C(=O)OC(C)(C)C)CC3)CC2C)c1 (configuration not stated)	x	1%	x	x	x	x
O=C(c1ccc(Oc2ccc([N+](=O)[O-])cc2)cc1)N1CCCCCC1	25µM*	1%	30%	26%	3%	-10%
CN(C)c1ccc(-c2cccc(C3CC=CC4C3C(=O)N(Cc3ccccc3)C4c3ccc(C(F)(F)F)cc3)c2)cc1 (configuration not stated)	9%	-1%	-39%	u	u	-30%
Cc1ccc(-c2nc(SCCOc3ccccc3C)n3[nH]c(=O)cc3n2)cc1	x	9%	x	x	x	x
COc1ccc(CCNC(=O)CCCn2c(=O)c3cccn3c3cccnc32)c(OC)c1OC	u	0%	18%	u	13µM*	3%
CN(C)c1cccc(C(=O)NCc2ccc(Cl)cc2)c1	0%	-6%	11%	4.1µM*	75%	-6%
O=C(CSc1nc2ccccc2n1-c1ccccc1)Nc1ncc(Cl)cc1Cl	u	4%	-5%	u	10µM*	-18%
COc1ccc(OC)c(C2C(C(N)=O)=C(C)Nc3nc(CCCO)nn32)c1 (configuration not stated)	8%	u	1.6µM*	5%	-10%	9%
Cn1c(=O)c2c(n3c4ccccc4nc13)NC(=O)CC2c1cccc(F)c1 (configuration not stated)	x	8%	x	x	x	x
CCCc1ccc(OC(=O)c2sc3ncn(Cc4cccc(F)c4)c(=O)c3c2C)cc1	x	-7%	x	x	x	x
Cc1ccc(CNC(=O)c2ccc(N3CCC4(CC3)CC(c3cccc(Br)c3)=NO4)c(NC(=O)c3ccc(Cl)c([N+](=O)[O-])c3)c2)cc1	1%	x	u	x	x	7%
O=C(O)c1ccc2c(=O)n3c(nc2c1)/C(=C/c1cccc(O)c1)CC3	15%	-8%	-20%	x	-24%	-25%
Cc1sc2ncnc(NC3CCN(Cc4ccccc4)CC3)c2c1C	1µM*	-6%	-10%	-14%	-8%	-1%
CCCc1cc(NCCOCCO)n2c(nc3ccccc32)c1C#N	x	x	x	x	x	-7%
Cc1ccc(C)c(-c2nn(CC(=O)Nc3cc(F)ccc3F)c(=O)c3c2CCCC3)c1	x	14%	x	x	x	x
CCOc1ccccc1CN1C(=O)c2ccccc2C1C(=O)NC1CCCCCC1 (configuration not stated)	x	5%	x	x	x	x
SMILES	HCV inh	AmpC inh detg	AmpC no deterg	Pf growth 48h	Pf growth 96h	AMA1 RON2 block
Cc1c(C)c2c(OCC(=O)NCC(C)C)cc3c(c2oc1=O)CCC(C)(C)O3	u	3%	3%	8.3µM*	u	-2%
CC(=O)c1ccc(N2CCN(S(=O)(=O)c3cc(-c4onc(C)c4C)ccc3C)CC2)cc1	x	3%	x	x	x	x
Cc1cc2c(cc1S(=O)(=O)CCC(=O)NCCc1ccccc1)OCC(=O)N2	-2%	-9%	-13%	-11%	8.3µM*	-3%
COc1cccc(N2CCN(C(=O)c3ccc4c(=O)n(CCc5ccccc5)c(=O)[nH]c4c3)CC2)c1	x	6%	x	x	x	x
COc1ccc(NC(=O)NC(C)c2ccc3c(c2)OCO3)cc1OC (configuration not stated)	-13%	u	-33%	21%	3%	1%
Cc1ccc(C)c(Oc2coc3cc(OC(=O)c4cccs4)ccc3c2=O)c1	2%	x	x	x	x	15%
CC(C)c1ccc(OCC(=O)Nc2c(C(=O)c3ccc(F)cc3)oc3ccccc23)cc1	x	0%	x	x	x	x
COc1ccc(CN2CCC(C(=O)Nc3ccc(Oc4cccnc4)cc3)CC2)c(C)c1C	u	3%	16%	7.4µM*	29%	-2%
Cc1sc2c(c1C)c(=O)n(-c1ccc(Cl)cc1)c(=O)n2Cc1cc(=O)n2cc(Br)ccc2n1	x	8%	x	x	x	x
COc1ccc(/C=C/C(=O)NC(=S)NNC(=O)[C@H]2C[C@@H]2c2ccccc2)cc1OC	u	-3%	7.1µM*	39%	-2%	130%
Cc1ccc(C(C)C)c(OCc2nc(-c3nonc3N)no2)c1	-18%	-16%	-50%	x	4.7µM*	2%
